Data taken from PubChem BioAssay (NCI).
This is part of a sample that, as a whole, favours compounds with a hit. Of some 83,000 tested, about 20% had one in any assay.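 The test compound was applied at a single concentration to cells in 96-well plates for 48 hours, and percent growth was recorded.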 Unmarked numbers belong to inactive results. Active and inactive are the calls of the source. The calls were made as follows: active = growth percent below 10; inactive = the rest.

Key:
Test in all cases: NCI-60 one-dose screen, 48 h (100 = growth as untreated, 0 = no growth, -100 = all killed)
Conditions in all cases: 10 µM unless noted
HCT-15 colon = tested on: HCT-15 colon
HT29 colon = tested on: HT29 colon
SNB-75 CNS = tested on: SNB-75 CNS
SNB-19 CNS = tested on: SNB-19 CNS
U251 CNS = tested on: U251 CNS
PC-3 prostate = tested on: PC-3 prostate
SK-MEL-5 melanoma = tested on: SK-MEL-5 melanoma
UACC-62 melanoma = tested on: UACC-62 melanoma
LOX IMVI melanoma = tested on: LOX IMVI melanoma
SK-MEL-28 melanoma = tested on: SK-MEL-28 melanoma
SK-MEL-2 melanoma = tested on: SK-MEL-2 melanoma
EKVX NSCLC = tested on: EKVX NSCLC
SN12C renal = tested on: SN12C renal
UO-31 renal = tested on: UO-31 renal
TK-10 renal = tested on: TK-10 renal
ACHN renal = tested on: ACHN renal
CAKI-1 renal = tested on: CAKI-1 renal
A498 renal = tested on: A498 renal
CCRF-CEM leukemia = tested on: CCRF-CEM leukemia
MOLT-4 leukemia = tested on: MOLT-4 leukemia

Structure (SMILES) | growth (HCT-15 colon) | growth (HT29 colon) | growth (SNB-75 CNS) | growth (SNB-19 CNS) | growth (U251 CNS) | growth (PC-3 prostate) | growth (SK-MEL-5 melanoma) | growth (UACC-62 melanoma) | growth (LOX IMVI melanoma) | growth (SK-MEL-28 melanoma) | growth (SK-MEL-2 melanoma) | growth (EKVX NSCLC) | growth (SN12C renal) | growth (UO-31 renal) | growth (TK-10 renal) | growth (ACHN renal) | growth (CAKI-1 renal) | growth (A498 renal) | growth (CCRF-CEM leukemia) | growth (MOLT-4 leukemia)
CCC1(CC)NC(=O)c2c(c3ccc(Cl)c(Cl)c3n2C)C1C#N (stereo not given) | 100% | 100% | 90% | 85% | 96.1% | 90.5% | 89.9% | 76.1% | 99.7% | 123% | 115% | 95.5% | 84% | 70.5% | 127% | 95.5% | 66.6% | 84.9% | 19.4% | 4.72% (active)
CN(C)Cc1c(-c2ccccc2)[nH]c2ccccc12 | 93.6% | 89.1% | 93.6% | 99% | 106% | 94.9% | 101% | 102% | 97.4% | 97.2% | 108% | 92.3% | 99.4% | 100% | 102% | 106% | 101% | 75.7% | 86.5% | 99.4%
CC1(C)CCCN1CCCN1c2ccccc2Sc2ccc(Cl)cc21 | 50.7% | 26.4% | 91% | 69.1% | 58.3% | 52.6% | 2.18% (active) | 75.6% | 57.9% | 72% | 117% | 61.5% | 68.1% | 42.3% | 84.6% | 61.8% | 60% | 61.7% | 41.7% | 41.7%
O=[N+]([O-])c1cccc(-c2nc(-c3ccc(Cl)cc3Cl)cn2-c2ccccc2)c1 | -6.56% (active) | -67.8% (active) | -56.7% (active) | 53.7% | -60.5% (active) | -47.7% (active) | 71.4% | 31.3% | 3.46% (active) | -16.4% (active) | 52.4% | -8.4% (active) | 11.5% | 2.03% (active) | 29.3% | -52.1% (active) | -68.8% (active) | -33.2% (active) | 95.5% | 45.4%
COc1nc(N)nc(-n2c(-c3ccc(C)cc3)nc3ccccc32)c1NCc1ccc(C)cc1 | 94.8% | 94.7% | 75.5% | 86.5% | 83% | 65.7% | 96.8% | 64.4% | 87.8% | 107% | 99.9% | 94.9% | 90% | 59.9% | 98.4% | 93.7% | 40.7% | 80.7% | 94.5% | 83.3%
CCN(CC)CCOC(COc1cc(C)cc(C)c1)COc1cc(C)cc(C)c1 | 34.5% | 10.3% | 61.4% | 47.5% | 32.5% | 33.6% | -88.5% (active) | 46.4% | -12% (active) | 39.6% | 86.7% | 53% | 28.8% | 31.6% | 48% | 46.2% | 40.1% | 28.4% | 14.5% | 13.5%
COc1cc(NCCN(CC(C)C)C2CCCC2)c2ncccc2c1 | 73.8% | 71.8% | 89.4% | 97.6% | 94.1% | 85.2% | 97.2% | 92.8% | 89.8% | 101% | 89.2% | 95.2% | 93.1% | 83.7% | 109% | 82.2% | 97.1% | 75% | 121% | 90.9%
c1cnc2nc3c(cc2c1)oc1ccccc13 | 101% | 105% | 76.6% | 92% | 97% | 104% | 91.2% | 87.1% | 97.7% | 111% | 101% | 102% | 94.8% | 68.3% | 107% | 93.3% | 80% | 69.3% | 90.9% | 92.8%
O=S(=O)(NCCNc1nccc(-c2c(-c3cccc(F)c3)nc3occn23)n1)c1cccc2ccccc12 | 41.5% | 34.2% | 61.4% | 67.1% | 59.7% | 30.6% | 30% | 45.1% | 59.7% | 73% | 58.3% | 48.5% | 47.6% | 15.9% | 47.1% | 40.5% | 25% | 37.7% | 43.8% | 26.3%
NC(=O)c1cccc(-c2cc(C(N)=O)ccc2Cl)c1 | 33.8% | 8.86% (active) | -19.6% (active) | 41.6% | 19.1% | 29.6% | 14.9% | 35.7% | 42.1% | 58.8% | 34.5% | 35.7% | 50% | 45.7% | 51.2% | 36.3% | 31.8% | -5.64% (active) | 7.74% (active) | 26.9%
CCOC(=O)C1CC(=O)c2cc(OC)c(OC)cc2C1 (stereo not given) | 100% | 88.6% | 91.7% | 100% | 103% | 86.4% | 109% | 88.5% | 104% | 119% | 107% | 114% | 100% | 93.6% | 126% | 107% | 120% | 129% | 84.6% | 94.3%
O=C1Nc2c(ccc(Cl)c2Cl)/C1=C/c1ccc(F)cc1 | 80.6% | 91% | 76.1% | 73.5% | 92.8% | 79.3% | 86.8% | 79.6% | 81.2% | 115% | 5.62% (active) | 60.2% | 98.3% | 71.9% | 109% | 85.9% | 38% | 92.5% | 93.5% | 76%
Clc1ccc(C2CC(c3cccc(Nc4ccncc4)c3)=NN2c2cc(Cl)cc(Cl)c2)cc1 (stereo not given) | -25.2% (active) | 5.22% (active) | 82.8% | 89.2% | 0.417% (active) | 48.9% | 88.9% | 101% | -44.6% (active) | 74.2% | 107% | 74.3% | 76.3% | 71.2% | 94.8% | 77.2% | 55.3% | 85.6% | 11.3% | 7.7% (active)
COc1cc(NCCCN(CC(C)C)CC(C)C)c2ncccc2c1 | 72.9% | 82.7% | 95.4% | 99.9% | 96.1% | 70.4% | 97% | 89% | 85.3% | 97% | 91.8% | 84.5% | 88.2% | 81.4% | 102% | 80.7% | 92.4% | 79.2% | 87.5% | 103%
Cc1ccc2nc3c(cc2c1)CSc1nnc(-c2ccc[nH]c2=S)n1N3 | 105% | 108% | 91.4% | 90.7% | 112% | 95.6% | 96.4% | 87% | 96.6% | 103% | 100% | 102% | 92.8% | 64.3% | 105% | 97.4% | 78.7% | 101% | 104% | 91.9%
